RECQ1 inh = blocks DNA unwinding by human RECQ1; P46063; RECQ1 DNA unwinding, red fluorescence kinetic read; Potency, µM (doses to about 57.3 µM), inactives show top-dose activity, negative = inhibition, usual class: inhibitors; hit rate 0.54% among 240,000;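 also: plate controls were vehicle for no effect and no enzyme for full effect; nearly all actives have a fitted effect of over 30% in size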
Target sequence (P46063 whole entry, looked up): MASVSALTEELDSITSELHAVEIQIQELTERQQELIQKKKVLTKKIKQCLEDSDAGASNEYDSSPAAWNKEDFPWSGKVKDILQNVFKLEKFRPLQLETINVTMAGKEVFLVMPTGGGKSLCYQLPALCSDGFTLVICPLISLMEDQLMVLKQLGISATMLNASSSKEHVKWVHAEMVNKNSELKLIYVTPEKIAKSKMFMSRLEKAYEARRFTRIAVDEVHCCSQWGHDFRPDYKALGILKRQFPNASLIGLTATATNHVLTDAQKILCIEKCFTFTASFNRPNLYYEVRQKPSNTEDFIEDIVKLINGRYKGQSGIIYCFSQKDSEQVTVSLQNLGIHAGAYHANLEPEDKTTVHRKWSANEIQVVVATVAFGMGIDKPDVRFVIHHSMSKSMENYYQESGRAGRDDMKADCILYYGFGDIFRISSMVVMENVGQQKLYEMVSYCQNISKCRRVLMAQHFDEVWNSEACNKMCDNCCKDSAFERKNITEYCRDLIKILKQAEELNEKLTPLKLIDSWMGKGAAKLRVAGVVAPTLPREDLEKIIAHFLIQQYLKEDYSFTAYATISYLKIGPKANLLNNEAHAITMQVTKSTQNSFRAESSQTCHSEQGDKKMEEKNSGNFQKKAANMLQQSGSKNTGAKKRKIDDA
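50 nM RECQ1T1 preincubated 15 min with compound in Tris pH 8.0 buffer with MgCl2, DTT, Tween-20 and 2.5 ug/ml poly(dI-dC); started with 200 nM TAMRA/BHQ-2 forked duplex and 2 mM ATP. Unwinding read as fluorescence (525/598 nm), two reads 2 h apart.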
L3MBTL1 inh = L3MBTL1 (human) inhibition; Q9Y468; AlphaScreen L3MBTL1–H3K9me1 peptide binding; Potency, µM (doses to about 57.1 µM), inactives show at the top dose activity, negative = inhibition, hits mostly inhibitors; hit rate 0.66% among 230,000; AID 485360; also: nearly all actives have a fitted effect of over 60% in size
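AlphaScreen assay: L3MBTL1 (50 nM final) was preincubated 30 min at room temperature with biotinylated H3(1-15)K9me1 peptide (75 nM final), then 30 min with library compounds; streptavidin donor and nickel chelate acceptor beads (10 ug/mL final) added, 30 min dark.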
APEX1 inh = APE1 (human) endonuclease inhibition; recombinant APE1, TAMRA/BHQ-2 abasic DNA cleavage fluorescence; Potency, µM (highest dose often 65.8 µM), inactives show at the top dose activity change, negative = inhibition, usual class: inhibitors; hit rate 0.35% among 350,000;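 also: plate controls were vehicle for no effect and reference inhibitor for full effect; nearly all actives have a fitted effect of over 55% in size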
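Measures dequenching upon AP-site incision of a 5'-TAMRA/3'-BHQ-2 THF-containing duplex, 50 nM; human APE1 0.75 nM after 15 min room-temperature exposure to compound; kinetic three-point read at one-minute spacing.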
BLM helicase inh = Bloom syndrome helicase (human) inhibition | P54132 | recombinant BLM DNA unwinding, fluorescence dequenching | Potency, µM (titrated, usually from 56.1 µM), for the others: top-dose activity change, negative = inhibition, most hits filed as inhibitors | hit rate 0.2% among 350,000;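 also: plate controls were vehicle for no effect and no enzyme for full effect; nearly all actives have a fitted effect of over 35% in size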
* hit, by the source's call; i = inactive; u = inconclusive; x = no result shown; [ ] = remark or other dose. In the library only some 0.78% were active in any assay of this set; here they are far more common. Calls follow the shape of the dose curve; as a rule, active = well fitted curve in the direction sought with a large enough effect; inconclusive = small, poorly fitted or top-dose-only effect, or another doubt; inactive = no such curve, though single readings can be large; an effect the other way counts as inactive or inconclusive. Unless noted, % is scaled to controls: 0 for no effect and ±100 for the full control effect; potency is read from the fitted curve at half-maximal effect.

SMILES	RECQ1 inh	L3MBTL1 inh	APEX1 inh	BLM helicase inh
COc1ccc(-c2[nH]n(-c3ccc([N+](=O)[O-])cc3)c(=O)c2C=NCc2ccncc2)cc1	-11%	15%	5%	7.9µM*
C/C(=N\Nc1ccc2nncn2n1)c1ccccn1	-3%	25µM*	2%	2%
CN(CC(=O)Nc1ccccc1Cl)C(=O)c1cccc(-n2cccc2)c1	x	-23%	40%	x
Oc1ccc(COC2CCCC2)c2cccnc12	x	20µM*	8%	x
CCN(CC)c1ccc2c(-c3ccc(S(=O)(=O)O)cc3S(=O)(=O)[O-])c3ccc(=[N+](CC)CC)cc-3oc2c1	x	x	27µM*	25µM*
O=C(CCN1C(=O)/C(=C\C=C\c2ccccc2)SC1=S)Nc1ccc(C(=O)O)cc1	x	x	13µM*	u
Cc1ccccc1-c1nc(CN2CCC(C(=O)NCc3ccc(F)cc3)CC2)c(C)o1	x	x	x	0%
O=C(NC(=S)Nc1ccccc1N1CCCC1)c1ccc([N+](=O)[O-])cc1	-2%	7.1µM*	3%	-14%
Oc1ccc(/C=N/N2CCCCC2)c(O)c1O	x	x	-39%	-9%
COc1ccc(-c2nnc(C3CCN(C(=O)c4ccccc4F)CC3)o2)cc1	x	x	x	-3%
CCOC(=O)C(C)Oc1cccc2c(=O)n(CC(=O)Nc3ccc4c(c3)OCCO4)ccc12 (configuration not stated)	-9%	4%	14%	-11%
N#CC(C#N)=C1C=C2C=C(N3CCCCC3)CCC2CC1 (configuration not stated)	28µM*	-9%	9%	-21%
CCOc1cc(/C=C(\C#N)C(N)=O)cc(CSc2ccccc2)c1O	-15%	x	-5%	-6%
Fc1ccc(N2CCN(c3nc(CN4CCOCC4)nc4scc(-c5ccccc5)c34)CC2)cc1	-10%	16µM*	-8%	-11%
C#C[C@]1(O)CC[C@H]2[C@H]3CCc4cc(O)ccc4[C@@H]3CC[C@@]21C	-5%	x	-10%	-9%
C=CCN=c1scc(-c2ccco2)n1/N=C/c1ccc(O)c(O)c1O	-10%	18µM*	u	-27%
O=C1NC(=O)/C(=C/c2ccc(-c3cccc([N+](=O)[O-])c3)o2)S1	x	-1%	13µM*	u
COCCNC(=O)C1(C(F)(F)F)C/C(=C\CCO)CCCO1 (configuration not stated)	6%	x	50µM*	2%
O=[N+]([O-])c1ccc(Sc2cccc3cccnc23)cc1	0%	x	1%	-4%
COc1cc(OC)cc(C(=O)Oc2c(CN3CCOCC3)cc(Cl)c3cccnc23)c1	13%	25µM*	2%	-2%
CC1(NC(=O)CC[N+](C)(C)CCO)CS(=O)(=O)CC1S(=O)(=O)[O-] (configuration not stated)	-6%	13µM*	10%	5%
CC[C@@H](C)[C@@H](N)C1=N[C@H](C(=O)N[C@@H](CC(C)C)C(=O)N[C@@H](CCC(=O)O)C(=O)N[C@@H](C(=O)N[C@@H]2CCCCNC(=O)[C@@H](CC(N)=O)NC(=O)[C@@H](CC(=O)O)NC(=O)[C@@H](Cc3cnc[nH]3)NC(=O)[C@@H](Cc3ccccc3)NC(=O)[C@@H]([C@H](C)CC)NC(=O)[C@@H](CCCN)NC2=O)[C@@H](C)CC)CS1	x	x	-5%	x
CC(=O)N1c2nc(C(C)C)nn2C2(CCCCC2)[C@@H]2CCCC[C@@H]21	x	x	x	-1%
COc1ccc(C)cc1Nc1nc(N)c2cc(OC)c(OC)cc2n1	x	x	2%	20µM*
O=[N+]([O-])c1cc(Br)cc(C=Nc2ccc3c(c2)OCO3)c1O	u	-10%	-5%	14µM*
SMILES	RECQ1 inh	L3MBTL1 inh	APEX1 inh	BLM helicase inh
O=c1cc(-c2ccc(O)c(O)c2)oc2cc(O[C@@H]3O[C@H](CO)[C@@H](O)[C@H](O)[C@H]3O)cc(O)c12	-18%	4µM*	u	-3%
CC1N(C)c2cc(NC(=O)c3ccco3)ccc2C1(C)C (configuration not stated)	25µM*	-14%	u	u
O=c1/c(=C\c2cc([N+](=O)[O-])cc([N+](=O)[O-])c2O)sc2nc3ccccc3n12	14µM*	x	35µM*	-6%
COc1ccc(N=C2S/C(=C\c3ccco3)C(=O)N2CC(C)C)cc1	-21%	-18%	16%	-7%
O=C(CNC(=O)c1ccc(S(=O)(=O)N2CCCC2)cc1)N/N=C/c1ccc(Cl)cc1	-1%	16%	0%	-8%
O=C1/C(=C\c2ccc(O)c(O)c2)C(c2ccccc2)=NN1c1ccccc1	u	14µM*	u	u
CCc1c2c(nc3cccc(C(C)C)c13)-c1cccc(=O)n1C2	i	x	-10%	-1%
CCc1cccc(C)c1NC(=O)Cn1nc(C)c2nn(-c3ccc(Cl)cc3)c(C)c2c1=O	x	x	x	-4%
CC(=O)Nc1ccc(S(=O)(=O)Nc2nc3nc(-c4ccccc4)cc(-c4ccccc4)n3n2)cc1	x	x	-9%	1%
COc1ccc(/C=N/Nc2cc(C)nc3ccc(OC)cc23)c(OC)c1	x	2%	27µM*	25µM*
O=C(O)C1Nc2ccc(Br)cc2C2C=CCC12 (configuration not stated)	x	x	u	16µM*
CCOc1ccccc1-c1nnc2n1N=C(c1cc(OC)cc(OC)c1)CS2	i	x	23%	1%
Cc1[nH][nH]c(=O)c1C(c1ccc(-c2cccc(C(=O)O)c2)o1)c1c(C)[nH][nH]c1=O	u	25µM*	18µM*	-1%
O=C(CSc1nc2nc(-c3cccs3)cc(C(F)(F)F)c2c(=O)[nH]1)Nc1ccc(F)c(F)c1	-23%	28µM*	u	u
CSc1nc(SCC(=O)O)c2sc3nc(-c4ccccc4)c4c(c3c2n1)CCC4	-19%	-5%	u	-16%
CC(/C=C1\SC(=S)N(CC(=O)O)C1=O)=C\c1ccccc1	-9%	0%	10%	-10%
CN(CC(=O)Nc1cccc(F)c1)C(=O)c1cccc(-n2cccc2)c1	x	7.1µM*	3.4µM*	x
CCOC(=O)c1c(N)sc(=S)c2c1CCC2	u	u	35µM*	-27%
N#C/C(=C\c1ccc(O)c(O)c1)C(=O)NCCCCc1ccccc1	10µM*	x	u	u
CN=c1scc(-c2cccs2)n1/N=C/c1ccc(O)c(O)c1O	6.3µM*	14µM*	6.3µM*	-18%
O=c1c(O[C@H]2O[C@@H](CO)[C@H](O)[C@@H](O)[C@@H]2O)c(-c2ccc(O)cc2)oc2cc(O)cc(O)c12	x	-13%	21µM*	x
CN(C)c1ccc(N=Nc2ccccc2C(=O)OCC(=O)Nc2ccccc2C(F)(F)F)cc1	-7%	25µM*	-6%	-11%
COc1cccc(O)c1O	-30%	x	2.5µM*	0%
O=[N+]([O-])c1cccc(-c2nnc3ccc4ccccc4n23)c1	u	-17%	13µM*	5%
COc1ccccc1CNc1nc(-c2ccoc2)nc2ccccc12	-19%	x	13%	-11%
COc1ccc(CCn2c(=O)[nH]c3cc(C(=O)N4CCN(c5ccccc5)CC4)ccc3c2=O)cc1OC	-1%	x	0%	-2%
CCC(=O)N1CCc2cc(Br)cc(S(=O)(=O)CCC(=O)N(C)c3cccc(C)c3)c21	x	28µM*	-20%	-2%
Cn1c(/N=C/c2c(O)ccc3ccccc23)nc2ccccc21	-11%	35µM*	-1%	1%
COc1cc(/C=C2\CCC/C(=C\c3ccc(O)c(OC)c3)C2=O)ccc1O	x	x	-7%	-6%
CC(=O)Nc1ccc(C(=O)Nc2nc(-c3ccccn3)cs2)cc1	5%	-44%	-1%	-5%

Screens deposited in PubChem by National Center for Advancing Translational Sciences (NCATS).
